Laboratory results reported in PubChem BioAssay (Tox21).
Inconclusive results are not listed. Active and inactive are the calls of the source. Unless noted, calls come from the whole dose curve; as a rule, active = well fitted curve in the direction sought with a large enough effect in the repeat runs; inconclusive = weak or mixed curves; inactive = no such curve, though single readings can be large; an effect the other way counts as inactive or inconclusive.

Columns and labels:
[1] = qHTS assay to identify small molecule agonists of H2AX (AID 1224845; active = well fitted activation curve with a large enough effect in the signal ratio in the repeat runs, not every such curve was filed as active; the % refers to the signal ratio)
Summary of the method: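 Phospho-H2AX Ser139 measured by HTRF (ex 320 nm; em 665 and 620 nm) after 24 hr antibody incubation. Compounds, 15 concentrations, 0.76% DMSO, were applied to CHO-K1 cells for 3hr at 37C before lysis.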

[2] = qHTS assay to identify small molecule agonists of the hypoxia (HIF-1) signaling pathway (AID 1224846; active = well fitted activation curve with a large enough effect in the signal ratio in the repeat runs, not every such curve was filed as active; the % refers to the signal ratio)
Summary of the method: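 A low-serum medium (0.5% dialyzed FBS) holding 2,000 HRE-bla ME-180 cells per well is preincubated for 5 hrs, dosed with compounds by pintool, and kept a further 17 hrs at 37C, 5% CO2 before CCF4-AM FRET detection of beta-lactamase.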

[3] = qHTS assay to identify small molecule agonists of H2AX - cell viability counter screen (AID 1224847; calls by dose curve; note: nearly all actives have a fitted effect of over 30% in size; note: potency is the fitted concentration of half-maximal effect)
Summary of the method: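 Cells plated first: CHO-K1, 1000 per well in 10% FBS medium, incubated overnight at 37C. Then 15-point compound titration added (final DMSO 0.76%) for 3 hr. Finally CellTiter-Glo added and luminescence read.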

[4] = qHTS assay to identify small molecule antagonists of the estrogen related receptor (ERR) signaling pathway from Tox21 library (AID 1224848); note: nearly all actives have a fitted effect of over 50% in size; note: potency is the fitted concentration of half-maximal effect
Summary of the method: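 Reading was by luminescence 30 min after ONE-Glo addition. Before that, ERR cells at 2,000 per well had rested 6 h at 37 C/5% CO2 and then received pin-tooled compounds in DMSO for 18 h at 37 C.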

[5] = qHTS assay to identify small molecule agonists of the estrogen related receptor (ERR) signaling pathway from Tox21 library (AID 1224849; calls by dose curve; note: nearly all actives have a fitted effect of over 15% in size); settings: ERR reporter cell line, ONE-Glo luciferase, 18 h; at 92.4 µM (top of the series) unless noted
Summary of the method: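 Screening used an NTP-provided ERR luciferase cell line. Compounds in DMSO were added 6 h after seeding and left 18 h at 37 C before a 30 min ONE-Glo step and luminescence reading.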

[6] = qHTS RealTime-Glo MT Cell Viability Assay in HepG2 cells - 24 hour (AID 1224867); note: nearly all actives have a fitted effect of over 50% in size; note: potency is the fitted concentration of half-maximal effect
Summary of the method: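 Cells + NanoLuc/prosubstrate dispensed (600 cells/well) → 5 h at 37 C/5% CO2 → compounds in DMSO transferred → 40 h incubation at 37 C, luminescence read at 0, 8, 16, 24, 32, 40 h.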

[7] = A CellTox Green Cytotoxicity Assay to monitor cytotoxicity in HEK293 cells - 0 hour (AID 1224869); note: nearly all actives have a fitted effect of over 50% in size
Summary of the method: (§1)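 Fluorescence intensity, read at 0, 8, 16, 24, 32 and 40 h of compound treatment, reflected dye binding to DNA of dead HEK293 cells; compounds (23 nL, DMSO) were added 5 h after plating cells with reagent.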

[8] = qHTS RealTime-Glo MT Cell Viability Assay in HepG2 cells - 40 hour (AID 1224870); note: nearly all actives have a fitted effect of over 50% in size; note: potency is the fitted concentration of half-maximal effect
Summary of the method: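 Real-time viability: cells seeded at 600 per well together with NanoLuc and cell-permeant prosubstrate, compounds added after 5 h incubation. Luminescence tracked at 0, 8, 16, 24, 32 and 40 h of exposure.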

[9] = A CellTox Green Cytotoxicity Assay to monitor cytotoxicity in HEK293 cells - 40 hour (AID 1224871); note: nearly all actives have a fitted effect of over 45% in size; note: potency is the fitted concentration of half-maximal effect
Summary of the method: as §1

[10] = qHTS RealTime-Glo MT Cell Viability Assay in HEK293 cells - 32 hour (AID 1224868); note: nearly all actives have a fitted effect of over 50% in size; note: potency is the fitted concentration of half-maximal effect
Summary of the method: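 Tox21 10K qHTS, HEK293, 600 cells/well, RealTime-Glo reagent co-dispensed with cells; 5 h preincubation, compound by pintool, 37 C, luminescence at 0–40 h.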
% is set by controls: 0 for no effect and ±100 for the full control effect.

CCC(Cl)CCC(Cl)C(Cl)CC(Cl)C(Cl)C(Cl)CCl (stereo unspecified)
inactive: Potency [1] | Potency [2] | Potency [3] | Potency [4] | activity change, positive = activation [5] 0.0481% | Potency [6] | Potency [7] | Potency [8] | Potency [9]

O=[N+]([O-])c1ccc(NCCO)c(OCCO)c1
inactive: Potency [1] | Potency [2] | Potency [3] | Potency [4] | activity change, positive = activation [5] -14.5% | Potency [6] | Potency [10] | Potency [7] | Potency [8] | Potency [9]

CCCCOC(=O)CCCCCCCC(=O)OCCCC
inactive: Potency [1] | Potency [2] | Potency [3] | Potency [4] | activity change, positive = activation [5] 2.99% | Potency [6] | Potency [10] | Potency [7] | Potency [8] | Potency [9]

NCCCN1CCOCC1
inactive: Potency [1] | Potency [2] | Potency [3] | Potency [4] | activity change, positive = activation [5] 6.49% | Potency [6] | Potency [10] | Potency [7] | Potency [8] | Potency [9]

C[C@@H](c1ncncc1F)C(O)(Cn1cncn1)c1ccc(F)cc1F (stereo partly specified)
inactive: Potency [1] | Potency [2] | Potency [3] | Potency [4] | activity change, positive = activation [5] -0.316% [at 42.5 µM] | Potency [6] | Potency [10] | Potency [7] | Potency [8] | Potency [9]

O=C1CCC(=O)O1
inactive: Potency [1] | Potency [2] | Potency [3] | Potency [4] | activity change, positive = activation [5] 5.7% | Potency [6] | Potency [7] | Potency [8] | Potency [9]

O=C(OCCCCCCOC(=O)c1ccccc1)c1ccccc1
inactive: Potency [1] | Potency [2] | Potency [3] | Potency [4] | activity change, positive = activation [5] 1.59% | Potency [6] | Potency [7] | Potency [9]

NS(=O)(=O)c1ccc(N2CCCCS2(=O)=O)cc1
inactive: Potency [1] | Potency [2] | Potency [3] | Potency [4] | activity change, positive = activation [5] 5.22% [at 42.5 µM] | Potency [6] | Potency [10] | Potency [7] | Potency [8] | Potency [9]

CCN(CC)CCNc1ccc(CNC=O)c2sc3ccc(OC)cc3c(=O)c12
inactive: Potency [1] | Potency [2] | Potency [3] | activity change, positive = activation [5] -41.1% | Potency [7]
active: Potency [4] 2.73 µM | Potency [6] 21.9 µM | Potency [10] 17.4 µM | Potency [8] 17.4 µM | Potency [9] 19.5 µM

ClCCOCCOCCCl
inactive: Potency [1] | Potency [2] | Potency [3] | Potency [4] | activity change, positive = activation [5] 2.88% | Potency [6] | Potency [10] | Potency [7] | Potency [8] | Potency [9]

O=C(NCC1CN(c2ccc(N3CCOCC3=O)cc2)C(=O)O1)c1ccc(Cl)s1 (stereo unspecified)
inactive: Potency [1] | Potency [2] | Potency [3] | activity change, positive = activation [5] -38.4% [at 42.5 µM] | Potency [6] | Potency [10] | Potency [7] | Potency [9]
active: Potency [4] 23.7 µM

O=C1[C@H]2CCCC[C@H]2C(=O)N1CCCCN1CCN(c2nsc3ccccc23)CC1
active: Potency [4] 26.6 µM
inactive: Potency [1] | Potency [2] | Potency [3] | activity change, positive = activation [5] -38.9% [at 42.5 µM] | Potency [6] | Potency [7] | Potency [8]

COc1cc(C(=O)OCCCN2CCCN(CCCOC(=O)c3cc(OC)c(OC)c(OC)c3)CC2)cc(OC)c1OC
active: Potency [10] 9.52 µM
inactive: Potency [1] | Potency [2] | Potency [3] | Potency [4] | activity change, positive = activation [5] -15% [at 42.5 µM] | Potency [6] | Potency [7]

CN(C)CCOC(c1ccccc1)c1ccc(Br)cc1 (stereo unspecified)
inactive: Potency [1] | Potency [2] | Potency [3] | Potency [4] | activity change, positive = activation [5] -2.31% [at 42.5 µM] | Potency [6] | Potency [7] | Potency [8] | Potency [9]

CCCCC(CC)COC(=O)CCCCCCCCC(=O)OCC(CC)CCCC (stereo unspecified)
inactive: Potency [1] | Potency [2] | Potency [3] | Potency [4] | activity change, positive = activation [5] 1.57% | Potency [6] | Potency [10] | Potency [7] | Potency [8] | Potency [9]

Nc1ccc([N+](=O)[O-])c(C(F)(F)F)c1
inactive: Potency [1] | Potency [2] | Potency [3] | Potency [4] | activity change, positive = activation [5] -17.3% [at 42.5 µM] | Potency [6] | Potency [10] | Potency [7] | Potency [8] | Potency [9]

COC(C)OC
inactive: Potency [1] | Potency [2] | Potency [3] | Potency [4] | activity change, positive = activation [5] -2.66% | Potency [6] | Potency [7] | Potency [8] | Potency [9]

CC(C)(O)c1ccc(CNC(=O)c2cccnc2Oc2ccc(F)cc2)cc1
active: Potency [4] 30.6 µM
inactive: Potency [1] | Potency [2] | Potency [3] | activity change, positive = activation [5] -45% | Potency [6] | Potency [7] | Potency [8] | Potency [9]

CCCCCCCC/C=C\CCCCCCCC(=O)OCC
inactive: Potency [1] | Potency [2] | Potency [3] | Potency [4] | activity change, positive = activation [5] -11.5% | Potency [6] | Potency [10] | Potency [7] | Potency [8] | Potency [9]

O=C(O)c1ccc(S(=O)(=O)O)cc1C(=O)O
inactive: Potency [1] | Potency [2] | Potency [3] | Potency [4] | activity change, positive = activation [5] -2.89% | Potency [6] | Potency [7] | Potency [8] | Potency [9]

CC(COCCO)OCCO (stereo unspecified)
inactive: Potency [1] | Potency [2] | Potency [3] | Potency [4] | activity change, positive = activation [5] 0.277% | Potency [6] | Potency [10] | Potency [7] | Potency [8] | Potency [9]

O=[N+]([O-])c1cccc(S(=O)(=O)O)c1
active: Potency [3] 45.7 µM | Potency [4] 27.7 µM | Potency [10] 22.2 µM
inactive: Potency [1] | Potency [2] | activity change, positive = activation [5] -46% | Potency [6] | Potency [7] | Potency [8]
